gsp antag: gsp mutant antagonism. Potency, µM (highest dose often 76.9 µM), for inactives: at the top dose activity change, negative = inhibition, actives largely listed as inhibitors. actives 0.4% (n = 340,000). gsp-mutant cells, cAMP HTRF, 30 min; calls by dose curve; cell line not stated here;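 note: intracellular cAMP measured with PDE inhibitor Ro 20-1724 present during compound exposure; potency is the fitted concentration of half-maximal effect; % is set by controls: 0 for no effect and ±100 for the full control effect; nearly all actives have a fitted effect of over 65% in size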
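Cells, 2000/well, grown 16–24 h in DMEM 10% FBS with 0.5 mg/ml G418, then compounds plus […] (300 uM addition stock), 30 min at 37C. cAMP read by HTRF (cAMP-d2 and anti-cAMP antibody-K in lysis buffer) after 30 min RT.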
mIDH1 inhibitor: human IDH1 R132H inhibition; O75874; IDH1-R132H enzyme, NADPH consumption, diaphorase/resazurin fluorescence; Potency, µM (titrated, usually from 76.6 µM), inactives show at the top dose activity change, negative = inhibition, most hits filed as inhibitors; AID 602179; actives 0.093% (n = 390,000); note: potency is the fitted concentration of half-maximal effect; % is set by controls: 0 for no effect and ±100 for the full control effect; nearly all actives have a fitted effect of over 65% in size
Target sequence (O75874 whole entry R132H, stated change not applied): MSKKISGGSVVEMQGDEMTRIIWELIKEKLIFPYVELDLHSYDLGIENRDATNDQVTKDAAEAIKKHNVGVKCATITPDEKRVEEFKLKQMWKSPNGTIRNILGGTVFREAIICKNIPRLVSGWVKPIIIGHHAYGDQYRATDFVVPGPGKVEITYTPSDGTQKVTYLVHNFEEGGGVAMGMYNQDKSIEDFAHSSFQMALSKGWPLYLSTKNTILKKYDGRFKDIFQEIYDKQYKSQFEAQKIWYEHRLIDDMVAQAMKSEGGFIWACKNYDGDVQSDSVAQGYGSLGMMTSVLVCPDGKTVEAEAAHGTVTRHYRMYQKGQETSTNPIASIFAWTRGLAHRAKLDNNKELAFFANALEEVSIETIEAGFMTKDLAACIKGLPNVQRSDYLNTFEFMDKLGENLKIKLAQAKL
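IDH1-R132H (0.5 ug/mL) preincubated 30 min with compound, then NADPH (0.016 mM) and alpha-KG (2 mM) added; 80 min at RT, pH 7.5. Remaining NADPH coupled via diaphorase/resazurin to fluorescence (540/590 nm); concentration-response curves normalized to no-enzyme control.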
gsp agonist: gsp mutant agonism; gsp mutant cells, cAMP HTRF, 30 min; Potency, µM (doses to about 76.9 µM), for inactives: at the highest dose activation (cAMP increase), hits mostly activators; actives 0.13% (n = 340,000); active = well fitted activation curve with a large enough effect; inconclusive = small, poorly fitted or top-dose-only effect, or another doubt; inactive = no such curve, though single readings can be large or run the other way; cell line not stated here;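 note: phosphodiesterase inhibitor Ro 20-1724 added with compounds to block cAMP breakdown; potency is the fitted concentration of half-maximal effect; nearly all actives have a fitted effect of over 60% in size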
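Cells stably selected in G418 were plated at 2000/well, grown 16-24 hr, then given compounds in DMSO with the PDE inhibitor […] (300 uM solution added) for 30 min at 37C; cAMP was read by HTRF.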
IL-2 act: activates IL-2 in a cell-based reporter assay | IL-2 activation reporter assay, cell-based qHTS; stimulated with anti-CD3/CD4/CD28 beads; in transgenic mouse T cells | actives 0.065% (n = 360,000) | activation, % (series mostly up to about 46 µM); in the data active = activation above about 50%; inconclusive = mostly about 30% to 49%; note: 0% is about no effect
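Unstimulated transgenic mouse T cells, 750 per well, received compound and, after 60 minutes, anti-CD3/anti-CD4 bead plus anti-CD28 stimulation. EGFP and DsRed were quantified after 18 hours.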
BRCA1 expr up: BRCA1 expression activation. MCF7-BRCA1-FFLuc reporter, luminescence, 48 h; response scale: scaled: vehicle 0%, 10 µM genistein 100%. Potency, µM (top dose mostly 46.1 µM), without a hit: top-dose activation, usual class: activators. actives 1.1% (n = 380,000); note: potency is the fitted concentration of half-maximal effect; nearly all actives have a fitted effect of over 80% in size
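Compounds are tested at multiple concentrations on MCF7 BRCA1-luciferase reporter cells seeded at 2000 per well; after 48 h, a single luminescence end-point is taken and curves fitted to the normalized data.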
* hit, by the source's call; ? = inconclusive; · = not tested or not shown; [ ] = remark or other dose. Most compounds without a hit are left out; they make up all but 1.5% or so of the library. Unless noted, calls come from the whole dose curve; as a rule, active = well fitted curve in the direction sought with a large enough effect; inconclusive = small, poorly fitted or top-dose-only effect, or another doubt; inactive = no such curve, though single readings can be large; an effect the other way counts as inactive or inconclusive.

SMILES	gsp antag	mIDH1 inhibitor	gsp agonist	IL-2 act	BRCA1 expr up
N/C(=N\OC(=O)c1ccccc1)c1cccnc1	-4%	0%	-46%	0	11µM*
O=C(NC1CCCCC1)C(=S)NCCc1ccccc1	5%	9%	-27%	-2	11µM*
Cc1ccc(S(=O)(=O)N2CCN(C(=O)CNC(=O)c3sc4ccccc4c3Cl)CC2)cc1	-33%	-4%	11µM*	-1	41%
CCCN(C(=O)c1ccco1)c1nnc(-c2cccc(C)c2)s1	24%	6%	5%	0	1%
Cc1ccc(CNC(=O)c2ccc3c(O)c(S(=O)(=O)c4ccccc4)c(=O)[nH]c3c2)cc1	·	-8%	·	·	·
COc1cccc(CNC(=O)c2cc(-c3ccc(Cl)cc3)n[nH]2)c1	·	-9%	·	·	·
N/C(=N\OC(=O)c1cccc(F)c1)c1cccc([N+](=O)[O-])c1	2%	0%	-2%[15.4 µM]	0	13µM*
CCOCCCNC(=O)c1cn(C)c2ccc(S(=O)(=O)N3CCCC3)cc2c1=O	-7%	0%	-47%	-1	-3%
CCN1C(=O)CC(N2CCN(c3ccc(C(=O)c4ccccc4)cc3)CC2)C1=O (configuration not stated)	-6%	-3%	-1%	-4	11µM*
O=C(Cc1ccc(Br)c2ccccc12)N/N=C/c1ccccn1	25µM*	11%	-15%[15.4 µM]	1	-55%
Cc1cccc(CN2C(=O)N/C(=C/c3ccc(C)s3)C2=O)c1	2%	0%	-32%	14	-47%
COc1ccc(NC(=S)N2CCC(C(O)(c3ccccc3)c3ccccc3)CC2)cc1	?	0%	-19%	0	-17%
COc1ccc(/C=C2\SC(N)=NC2=O)cc1	-1%	-4%	3%[15.4 µM]	-1	44%
COc1ccc(S(=O)(=O)N(CC(=O)NCc2cccnc2)Cc2ccccc2)cc1	11µM*	1%	1%[15.4 µM]	2	-4%
COc1ccc(-c2nc(Cn3c(SCc4ccccc4F)nc4cccnc43)c(C)o2)cc1	·	8%	·	·	·
CC(C)[C@H](NC(=O)c1ccccc1)C(=O)OCC(=O)/C=C1/N(C)c2ccccc2C1(C)C	35µM*	7%	-16%	-1	-28%
Cc1c(NC(=O)c2ccc(C(C)(C)C)cc2)cccc1[N+](=O)[O-]	-10%	7%	-14%[15.4 µM]	-1	7.9µM*
N#CC[n+]1cccc(Br)c1	·	·	·	·	17%
CCn1nc(-c2ccccc2)c(-c2ccccc2)c(C(=O)Nc2nc(C)c(C(C)=O)s2)c1=O	·	-11%	·	·	·
CCCCCCCCCC[n+]1cccc2cc(Cl)ccc21	·	·	·	·	-71%
Cc1ccc(C(=O)N2CC(=O)Nc3ccc(Br)cc3C2c2ccc(F)cc2)cc1C (configuration not stated)	·	-5%	·	·	·
CCOC(=O)N/N=C\C=C\c1ccc2c(c1)OCO2	-12%	1%	-12%	-1	4.5µM*
Brc1cccc[n+]1CCC[n+]1ccccc1Br	·	·	·	·	-5%
C=CC(=O)N1CCC[C@@H](n2nc(-c3ccc(Oc4ccccc4)cc3)c3c(N)ncnc32)C1	·	·	·	·	-65%[92.2 µM]
C/C(=N\OC(=O)c1ccccc1)c1cc(-c2ccc(Cl)cc2)no1	-14%	7%	1%	1	2.8µM*
SMILES	gsp antag	mIDH1 inhibitor	gsp agonist	IL-2 act	BRCA1 expr up
O=C(COc1ccc2ccccc2c1)Nc1nc2ccccc2[nH]1	6%	7%	2%	0	-11%
Clc1cccc(-c2nc3ccc(Cl)cn3c2Cc2ccccc2)c1	·	·	·	-1	2%
CC(=O)Nc1ccc(C(=O)Nc2ccc(S(=O)(=O)N3CCOCC3)cc2)cc1	0%	2%	-12%	1	-20%
COC(=O)[C@@H]1CCCN1C(=O)CCc1nnc(CCc2c[nH]c3ccccc23)o1	-4%	1%	-10%[15.4 µM]	-1	0%
O=C(/C=C/c1ccc(Cl)c([N+](=O)[O-])c1)Nc1ccc(NC(=O)c2ccco2)cc1	-16%	-3%	0%[15.4 µM]	-4	-2%
CCC(=O)Nc1ccc2oc(-c3cccnc3)nc2c1	5%	3%	29%[15.4 µM]	0	10µM*
Cc1cccc(C(=O)Nc2c(-c3ccc(F)cc3)nc3ccccn23)c1	·	-5%	·	·	10%
Cc1nc2nc(SCC(=O)Nc3cccc(Cl)c3)nn2c(C)c1Cc1ccccc1	·	-10%	·	·	·
CC1CN(Cc2c(O)ccc3c2oc(=O)c2ccccc23)CC(C)O1 (configuration not stated)	0%	-15%	28µM*	-1	3%
Cn1ncc(Cl)c1C(=O)NCC1CCCO1 (configuration not stated)	-6%	-18%	?	-1	3%
CC(C)(C)c1ccc(NC(=S)NCCc2ccccn2)cc1	-9%	4%	-5%[15.4 µM]	0	-5%
COc1ccc(-c2c(C)nn(-c3ccccc3)c2N)cc1	1%	1%	-5%	-3	11µM*
COc1cc(NC(=O)COc2cccc3c2OC(C)(C)C3)cc(OC)c1OC	35µM*	20%	0%	-1	-20%
COc1cc2c(cc1OC)C(COc1ccc(C(C)C)cc1)N(C(=O)c1ccc(S(=O)(=O)N3CCCC3)cc1)CC2 (configuration not stated)	·	-1%	·	·	-7%
O=c1[nH]cccc1-c1nc2ccccc2[nH]1	0%	3%	6%	-1	8.9µM*
O=C(NCc1ccc(F)cc1)c1nc(-c2cccs2)no1	4%	0%	37%	-1	4%
O=c1/c(=C\c2cccn2-c2ccccc2)sc2nc3ccccc3n12	-3%	0%	-46%	1	?
COC(=O)Cn1cc(/C=C/c2cc[n+](C)cc2)c2ccccc21	-17%	-9%	-15%	2	7%
CC(=O)c1cc(NC(=O)c2cccc(C(F)(F)F)c2)c(=O)oc1/C=C/N(C)C	6%	-2%	-4%	58*	-19%
COc1cccc(NC(=O)Nc2ccc(Br)cn2)c1	3%	1%	-5%	-3	11µM*
COC(=O)Nc1nnc(/C=C/c2ccc(OC)cc2)s1	-6%	1%	1%	-1	11µM*
Cc1ccc(/C=N/NC(=O)C(C)Oc2ccccc2[N+](=O)[O-])s1 (configuration not stated)	11µM*	2%	-9%	-1	26%
Cc1cccc(OCC(=O)N2CCC(c3ccccc3)C2)c1 (configuration not stated)	0%	4%	6%	-2	7.9µM*
O=C(c1ccccc1)N1CCN(c2nc3ccc([N+](=O)[O-])cc3s2)CC1	-9%	12%	-87%	-4	0%
COc1ccc(C(=O)C(C)OC(=O)c2nc3nccc(C)n3n2)cc1 (configuration not stated)	0%	-11%	16%	1	-18%
O=C(Cc1ccc(F)cc1)c1ccc(O)cc1O	-31%	2%	2%	1	13µM*
CSc1nc2ccc(NC(=O)c3cccs3)cc2s1	?	10%	-18%	-5	4.5µM*
O=C(Nc1ccccc1)c1ccn[nH]1	-9%	17%	5%	0	7.1µM*
COc1ccccc1-c1nn2c(=O)cc(C)nc2s1	8%	3%	13%	2	10µM*
